About 83,000 compounds went through this panel and 20% of them were active in at least one assay; those are over-represented in the sample as a whole.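 Percent growth is the endpoint: 0 to 100 indicates growth inhibition (40 means 60% inhibition), 0 means no net growth, and negative values indicate cell death.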 The source made the active and inactive calls. The calls were made as follows: active = growth percent below 10; inactive = the rest.
Test system: MDA-MB-468 breast
Experiment: NCI-60 one-dose screen, 48 h (100 = growth as untreated, 0 = no growth, -100 = all killed)
Conditions: 10 µM unless noted

Row | Structure (SMILES) | growth
1 | C=C1C(=O)O[C@H]2[C@H]1CC/C(COC(=O)NCc1cn(C)c3ccccc13)=C\CC[C@@]1(C)O[C@@H]21 | -38.4% (active)
2 | COc1ccc(-c2n[nH]nc2-c2cc(OC)c(OC)c(OC)c2)cc1 | -0.494% (active)
3 | CN1CCn2c(c(Sc3ccc(C(=O)NO)cc3)c3ccccc32)C1=O | -39.2% (active)
4 | CCCCc1nc(/C=N/Nc2nc(Nc3ccccc3)nc(Nc3ccc(S(N)(=O)=O)cc3)n2)c(Cl)[nH]1 | -12.5% (active)

Reference: PubChem BioAssay (NCI)
